Experiment [1] in a line: CCTE_Shafer_MEA_acute_spike_number: CCTE's Neural Acute Assay for Total Number of Spikes, Shafer Lab (AID 2284008).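 For AC50: curve fitted for decrease in spike count so AC50 reflects inhibitors.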 Put shortly:
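Total spike count from 40 min recordings before and during compound exposure (0.03-40 uM), given as per-well percent change. Cortical cultures from rat, DIV 13 or 15, 37 C; adaptive detection threshold 8x rms noise.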

Experiment [2] in a line: CCTE_Shafer_MEA_acute_firing_rate_mean: CCTE's Neural Acute Assay for Mean Firing Rate, Shafer Lab (AID 2284009).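 Note: analyzed for loss of signal so actives lower firing rate relative to DMSO.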 A digest of the protocol: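 Primary rat cortical neurons on 16-electrode MEA wells were exposed on DIV 13 or 15 to compound (0.03-40 uM). Spike counts per recording time, averaged over electrodes, were compared between 40-min baseline and 40-min post-exposure recordings as percent change.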

Experiment [3] in a line: CCTE_Harrill_HTTr_Viability_MCF7: CCTE's 6-hour Cell Viability Assessment for the High-Throughput Transcriptomics (HTTr) Platform, in MCF-7 cells cultured in DMEM + 10% fetal bovine serum, Harrill Lab (AID 2284010). A digest of the protocol: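 Read-out is propidium iodide gain of signal by high-content imaging, reflecting membrane integrity loss. Measurements are taken 6 h after dosing, eight concentrations per chemical, with DMSO serving as baseline for bidirectional curve fitting.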

A short description of experiment [4]: CCTE_Harrill_HTTr_Apoptosis_MCF7: CCTE's 6-hour Apoptosis Assessment for the High-Throughput Transcriptomics (HTTr) Platform, in MCF-7 cells cultured in DMEM + 10% fetal bovine serum, Harrill Lab (AID 2284011). Put shortly: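 High-content imaging of CellEvent Caspase 3/7 Green signal follows a six-hour exposure, with eight concentrations per chemical. MCF-7 cells grown in DMEM plus 10% fetal bovine serum; activity fitted in both directions against DMSO.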

The nature of experiment [5]: CCTE_Shafer_MEA_acute_burst_number: CCTE's Neural Acute Assay for Single-Electrode Bursts, Shafer Lab (AID 2284013). Put shortly: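 Primary rat cortical neurons on 16-electrode MEA wells, DIV 13 or 15, exposed to compound (0.03-40 uM; ≥3 wells); 40-min recordings at 37 C before and after treatment. Burst count expressed as percent change from baseline, DMSO as negative control.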

Experiment [6] in a line: CCTE_Shafer_MEA_acute_burst_duration_mean: CCTE's Neural Acute Assay for Mean Burst Duration, Shafer Lab (AID 2284014).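 Note: hits are decreases in mean burst duration relative to DMSO controls.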 Put shortly:
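Mean burst duration was compared between a 40 min baseline and a 40 min recording in the presence of compound (0.03-40 uM, 37 C), giving percent change per well. Cultures were rat cortical neurons at DIV 13 or 15; wells needed ≥10 active electrodes.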

Experiment [7] in a line: CCTE_Shafer_MEA_acute_per_burst_spike_number_mean: CCTE's Neural Acute Assay for Average Number of Spikes Per Burst, Shafer Lab (AID 2284015).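 Note: hits are decreases in mean spikes per burst versus baseline.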 Put shortly: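 Percent change in mean spikes per single-electrode burst is compared between a 40 min baseline and a 40 min recording with compound (0.03-40 uM). Cultures were rat cortical neurons on MEA plates at DIV 13 or 15, recorded at 37 C, with DMSO as the negative control.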

Experiment [8] can be described thus: CCTE_Shafer_MEA_acute_interburst_interval_mean: CCTE's Neural Acute Assay for Mean Interburst Interval, Shafer Lab (AID 2284016).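 Note: percent change of mean interburst interval versus each well's own pre-dose baseline; curves fitted for decrease in interburst interval relative to DMSO.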 A digest of the protocol:
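Percent change in mean single-electrode interburst interval was calculated per well from 40 min recordings before and after compound (0.03-40 uM). Recordings were made at 37 C on rat cortical cultures at DIV 13 or 15, with spikes detected at 8x rms threshold.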

Experiment [9] in a line: CCTE_Shafer_MEA_acute_burst_percentage_mean: CCTE's Neural Acute Assay for Percentage of Spikes in a Burst, Shafer Lab (AID 2284017).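 For AC50: curve fitted for loss of signal so potency reflects decreased burst percentage.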 Put shortly:
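Well-level mean burst percentage from a 40-min recording after compound (0.03-40 uM) expressed as percent change from a 40-min baseline at 37C. Cultures: primary rat cortical neurons on MEA, dosed on DIV 13 or 15; fitted downward relative to DMSO.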

Experiment [10] can be described thus: CCTE_Shafer_MEA_acute_burst_percentage_std: CCTE's Neural Acute Assay for Standard Deviation of Burst Percentage, Shafer Lab (AID 2284018).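 Note: fitted in the negative direction so actives lower burst percentage SD.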 A digest of the protocol: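 Value is percent change from baseline in the across-electrode SD of spikes-in-bursts percentage, wells with >/= 10 active electrodes. Acute 40-min exposure to 0.03-40 uM on DIV 13 or 15 rat cortical cultures, recorded at 37 C after 40-min baseline.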

The nature of experiment [11]: CCTE_Shafer_MEA_acute_per_network_burst_spike_number_mean: CCTE's Neural Acute Assay for Average Number of Spikes in a Network Burst, Shafer Lab (AID 2284019).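 For AC50: curve fitted for loss of signal so actives reduce spikes per network burst.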 Put shortly:
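Percent change from baseline in mean spikes per network burst, spikes detected at 8x rms noise. Each compound at 0.03-40 uM in at least three wells of rat cortical cultures, recorded 40 min before and 40 min during exposure.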

Experiment [12] in a line: CCTE_Shafer_MEA_acute_per_network_burst_spike_number_std: CCTE's Neural Acute Assay for Standard Deviation of Number of Spikes in a Network Burst, Shafer Lab (AID 2284020).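 Note: fitted for decrease in spike-number SD versus DMSO so actives lower it.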 Put shortly:
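Endpoint: percent change from 40 min baseline in standard deviation of spikes per network burst, after 40 min compound exposure (0.03-40 uM, 37 C). Cortical rat neurons on MEA at DIV 13 or 15; spikes detected at 8x rms noise, 300-5000 Hz band-pass.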

Experiment [13] can be described thus: CCTE_Shafer_MEA_acute_per_network_burst_electrodes_number_mean: CCTE's Neural Acute Assay for Mean Number of Electrodes in a Network Burst, Shafer Lab (AID 2284021).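 Note: curves fitted for decreases only so hits reduce electrodes per burst.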 A digest of the protocol:
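Percent change from baseline was computed as mean electrode count per network burst, comparing 40 min recordings before and during compound (0.03-40 uM) exposure. Cultures were rat cortical neurons at DIV 13 or 15, recorded on MEAs at 37 C with an adaptive 8x rms threshold.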

Experiment [14] can be described thus: CCTE_Shafer_MEA_acute_network_burst_percentage: CCTE's Neural Acute Assay for Percentage of Network Bursts, Shafer Lab (AID 2284022).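 Note: curves fitted for loss so actives lower network burst percentage.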 Put shortly:
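Network burst percentage (spikes in network bursts divided by total spikes) recorded at 37 C over 40 min baseline and 40 min after compound, 0.03-40 uM, in rat cortical cultures at DIV 13 or 15. Analysed as percent change from baseline versus DMSO.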

The target of experiment [15] is Nucleoli Translocation, AR (gene 367) (UniProt P10275). Kind of experiment: UPITT_HCI_U2OS_AR_TIF2_Nucleoli_Agonist: University of Pittsburgh U2OS Androgen Receptor-Transcriptional Intermediary Factor 2 (AR-TIF2) Agonism High Content Imaging Assay for Nucleoli Translocation (AID 2283998; active = hit-call score of the fitted dose curve at least 0.9, where 1 is the maximum). A digest of the protocol:
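Nucleolar translocation of AR-RFP, with TIF2-GFP coexpressed in human osteosarcoma U2OS, imaged by high-content fluorescence. Compounds tested singly at 20 uM final, confirmed in triplicate, then titrated 0.195–50 uM final; gain-of-signal relative to DMSO.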

The target of experiment [16] is Ratio of Nucleoli Translocation and Cytoplasm, AR (gene 367) (UniProt P10275). Kind of experiment: UPITT_HCI_U2OS_AR_TIF2_Nucleoli_Cytoplasm_Ratio_Antagonist: University of Pittsburgh U2OS Androgen Receptor-Transcriptional Intermediary Factor 2 (AR-TIF2) Antagonism High Content Imaging Assay for Ratio of Nucleoli Translocation and Cytoplasm (AID 2283999; active = hit-call score of the fitted dose curve at least 0.9, where 1 is the maximum;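 note: antagonists lower the DHT-driven ratio of nucleolar to cytoplasmic red signal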). Put shortly:
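Compounds were added to U2OS cells carrying red-fluorescent AR and green-fluorescent TIF2, first at 20 uM, with hits confirmed in triplicate and titrated from 0.195 to 50 uM. Nucleolar versus cytoplasmic AR-RFP fluorescence was then quantified by imaging, with analysis relative to DHT.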

A short description of experiment [17]: CCTE_Harrill_HTTr_CellCount_MCF7: CCTE's Cell Proliferation Assessment for the High-Throughput Transcriptomics (HTTr) Platform, Harrill Lab (AID 2284012; active = hit-call score of the fitted dose curve at least 0.9, where 1 is the maximum;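 note: cells exposed to compound for six hours; intended direction is loss of nuclei count meaning fewer cells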). Put shortly:
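Cell count served as viability reporter: loss of Hoechst-stained nuclei, counted by high content imaging, marks decreased growth or survival. Exposure was 6 h in MCF-7 cells across eight concentrations, with DMSO as baseline.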

For experiment [18], the target named is Estrogen receptor (Homo sapiens) (UniProt P03372). Kind of experiment: CCTE_Deisenroth_AIME_96WELL_LUC_Active: CCTE's 96-well Estrogen Receptor Transactivation Assay with AIME metabolic competence (ERTA luciferase; metabolism positive), Deisenroth Lab (AID 2284023; active = hit-call score of the fitted dose curve at least 0.9, where 1 is the maximum). A digest of the protocol: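 Metabolism-positive mode: induced rat hepatic S9 in alginate microspheres conditions test solutions (0.002 - 200 uM, 10 points) for 2 hours. VM7Luc4E2 ER luciferase reporter cells then exposed 24 h; positive-direction fit against 17beta-estradiol, n=4 typical.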
Sequence of Estrogen receptor (Homo sapiens) (P03372 whole entry, looked up): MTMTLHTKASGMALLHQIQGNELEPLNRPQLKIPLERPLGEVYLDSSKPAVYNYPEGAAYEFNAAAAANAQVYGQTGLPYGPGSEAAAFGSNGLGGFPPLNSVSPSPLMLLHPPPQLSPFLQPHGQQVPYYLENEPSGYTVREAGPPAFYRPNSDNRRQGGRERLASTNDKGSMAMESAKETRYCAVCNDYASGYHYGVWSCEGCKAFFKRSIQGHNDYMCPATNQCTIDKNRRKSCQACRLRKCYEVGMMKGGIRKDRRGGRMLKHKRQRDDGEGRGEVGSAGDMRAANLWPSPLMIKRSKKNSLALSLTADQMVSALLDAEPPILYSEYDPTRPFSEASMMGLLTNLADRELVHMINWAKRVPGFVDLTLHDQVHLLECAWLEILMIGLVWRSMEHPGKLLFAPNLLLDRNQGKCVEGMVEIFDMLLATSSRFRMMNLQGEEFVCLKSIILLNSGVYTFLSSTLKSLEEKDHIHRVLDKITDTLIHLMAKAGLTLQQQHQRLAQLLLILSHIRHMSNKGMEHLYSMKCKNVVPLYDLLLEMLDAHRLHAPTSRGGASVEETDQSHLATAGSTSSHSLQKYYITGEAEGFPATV

Another experiment concerns DIO1 (gene 1733). Kind of experiment: CCTE_GLTED_hDIO1: CCTE's human Deiodinase 1 (DIO1) Inhibition Assay, Great Lakes Toxicology and Ecology Division (GLTED) Lab (AID 2283987; active = hit-call score of the fitted dose curve at least 0.9, where 1 is the maximum;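 note: isolated human DIO1 enzyme in a cell-free setup rather than cells; enzyme activity read as free iodide liberated from substrate via Sandell-Kolthoff colorimetry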). A digest of the protocol:
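Inhibition read as reduced iodide release: after 3 h of human DIO1 with chemical, free iodide is quantified colorimetrically (Sandell-Kolthoff cerium/arsenic reaction). Triplicate plates, DMSO baseline.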

The target of experiment [19] is Ratio of Nucleoli Translocation and Cytoplasm, AR (gene 367) (UniProt P10275). Kind of experiment: UPITT_HCI_U2OS_AR_TIF2_Nucleoli_Cytoplasm_Ratio_Agonist: University of Pittsburgh U2OS Androgen Receptor-Transcriptional Intermediary Factor 2 (AR-TIF2) Agonism High Content Imaging Assay for Ratio of Nucleoli Translocation and Cytoplasm (AID 2284000; active = hit-call score of the fitted dose curve at least 0.9, where 1 is the maximum;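 note: hits raise the red nucleolar to cytoplasm ratio above vehicle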). A digest of the protocol: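 Compounds tested at 20 uM final in primary screen (0.2% DMSO) and 0.195-50 uM final in dose-response (0.5% DMSO). Imaging of human U2OS cells bearing RFP-AR and GFP-TIF2; endpoint is nucleoli/cytoplasm red signal ratio, positive direction relative to DMSO.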
Sequence of Ratio of Nucleoli Translocation and Cytoplasm, AR (gene 367) (P10275 whole entry, looked up): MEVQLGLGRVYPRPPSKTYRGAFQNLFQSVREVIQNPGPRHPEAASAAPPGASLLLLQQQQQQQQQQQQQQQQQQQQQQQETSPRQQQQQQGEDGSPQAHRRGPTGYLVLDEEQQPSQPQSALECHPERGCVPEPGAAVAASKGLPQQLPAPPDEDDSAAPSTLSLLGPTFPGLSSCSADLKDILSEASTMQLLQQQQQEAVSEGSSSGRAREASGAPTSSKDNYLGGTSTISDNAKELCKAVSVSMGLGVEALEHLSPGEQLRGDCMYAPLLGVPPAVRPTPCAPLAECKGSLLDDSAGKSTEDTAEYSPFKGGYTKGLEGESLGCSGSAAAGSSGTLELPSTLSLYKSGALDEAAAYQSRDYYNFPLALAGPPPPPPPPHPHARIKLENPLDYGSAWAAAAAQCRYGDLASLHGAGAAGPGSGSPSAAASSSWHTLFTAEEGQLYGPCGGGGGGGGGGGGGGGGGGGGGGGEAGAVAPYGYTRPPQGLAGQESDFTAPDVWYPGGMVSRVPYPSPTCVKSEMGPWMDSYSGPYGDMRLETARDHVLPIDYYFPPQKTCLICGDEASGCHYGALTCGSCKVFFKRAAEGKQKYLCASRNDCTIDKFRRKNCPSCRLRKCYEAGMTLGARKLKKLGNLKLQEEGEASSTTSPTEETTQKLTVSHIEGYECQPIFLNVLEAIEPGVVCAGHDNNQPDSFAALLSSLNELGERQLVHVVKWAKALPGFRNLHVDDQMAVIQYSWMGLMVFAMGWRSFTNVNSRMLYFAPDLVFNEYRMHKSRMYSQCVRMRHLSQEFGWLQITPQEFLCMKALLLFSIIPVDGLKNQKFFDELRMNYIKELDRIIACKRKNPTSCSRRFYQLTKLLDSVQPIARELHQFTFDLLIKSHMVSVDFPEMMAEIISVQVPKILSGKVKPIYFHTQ

SMILES strings stand for the structures. Results filed as inconclusive are left out. The source made the active and inactive calls. Rule for the calls, unless noted: active = hit-call score of the fitted dose curve at least 0.9, where 1 is the maximum; inactive = score below 0.9. Peptide text beside a SMILES is read from it.

Sequence of Nucleoli Translocation, AR (gene 367) (P10275 whole entry, looked up): as above

With `CC/C=C\CCOC(=O)c1ccccc1O`, the call in [1], in experiment [2], in experiment [3], in experiment [4], in experiment [5] and in experiment [6] was inactive. Further, the molecule was called inactive in experiment [7], in [9], in experiment [10], in [12], in experiment [13] and in [14]. Besides, the AC50 was 15 µM (active) in experiment [8] and 0.003 µM (active) in [11].
Regarding `CCc1cccc(C)c1N`, the molecule was called inactive in experiment [15] and in experiment [16].
On to `COc1ccc(C(=O)c2ccccc2)c(O)c1`, for which the outcome in experiment [16], in experiment [3], in experiment [4] and in experiment [17] was inactive. In addition, in experiment [18], the AC50 is 12.6 µM (active).
`O=C(O)c1cc(O)c2ccccc2c1O`: the AC50 in the experiment on DIO1 (gene 1733) was 50.1 µM (active).
For the molecule `CCCCC/C=C\C/C=C\CCCCCCCC(=O)O`, the AC50 in the experiment with DIO1 (gene 1733) is 19.2 µM (active). Further, the outcome in experiment [3], in experiment [4] and in experiment [17] was inactive.
As to `Oc1ccccc1Cc1ccccc1O`, the AC50 in experiment [1] was 0.207 µM (active); in [2] it was 0.207 µM (active); in experiment [5], 0.159 µM (active); in [6] it was 7.82 µM (active); in experiment [7], 8.01 µM (active); in [8], 0.1 µM (active). Also, the AC50 is 6.16 µM (active) in [9], 8.53 µM (active) in experiment [10] and 1.96 µM (active) in experiment [14]. Besides, the result in [3], in experiment [4], in experiment [11], in experiment [12] and in [13] was inactive.
As for `COC(=O)[C@H](Cc1ccccc1)NC(=O)[C@@H](N)CC(=O)O` (H-Asp-Phe-OMe), the molecule was classed as inactive in [1], in experiment [2], in experiment [5], in experiment [6], in [7] and in experiment [8]. The call in experiment [9], in experiment [10], in experiment [11], in [12] and in experiment [14] was inactive. In addition, the AC50 in [13] was 15 µM (active).
Regarding `CCCCCCCCCCCCCC(=O)OC(C)C`, the result in experiment [15], in [16], in experiment [19], in experiment [3] and in [4] was inactive.
Turning to `CC(=O)OCc1ccccc1`, the molecule was classed as inactive in [15], in experiment [16], in [19], in experiment [4] and in [17].
Regarding `CCCCCCCCCC(C)=O`, the call in experiment [15] and in experiment [19] was inactive.

For orientation: AC50 means the concentration at which the activity in the assay is half-maximal.

The values above are taken from PubChem BioAssay (EPA / NIEHS).
